Rows were chosen to be rich in hits. Some 1.6% of all compounds tested hit in one or more screens of this group.
KCNQ2 pot = potentiators of rat KCNQ2 potassium channel | B-score at 10 µM | 310,000 tested, 0.54% active | CHO-K1 KCNQ2, FluxOR thallium flux fluorescence; active compounds read high | Potassium voltage-gated channel subfamily KQT member 2 (Rattus norvegicus), O88943 | AID 2239, 2010;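 active = fluorescence ratio B-score at least 3 SD of library B-scores, with initial fluorescence B-score within 3 of them, cut at about 5.3 in these data; same plate scores as AID 2156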;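 note: B-score of peak minus minimum over baseline fluorescence ratio after K+ and Tl+ stimulus; positive B-score means potentiation of KCNQ2 with more thallium influx and brighter signal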
KCNQ2 inh = rat KCNQ2 potassium channel inhibitors, primary screen, cell-based, CHO-K1, FluxOR thallium flux, B-score; Potassium voltage-gated channel subfamily KQT member 2 (Rattus norvegicus), O88943; 20 min; active compounds read low; B-score at 10 µM; 310,000 tested, 1.1% active;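 active = fluorescence ratio B-score at most minus 3 library SDs, with starting brightness B-score within 2 library SDs, cut at about -5.5 in these data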
Kir21 conf inh = mouse Kir2.1 channel blockers, retest, confirmation, cell-based, FluxOR thallium flux, duplicate; shares compounds with KCNQ2 pot; Kir2.1-expressing cells, FluxOR thallium flux fluorescence; active compounds read low; Tl flux remaining, % of negative control (active compounds read low), % at 10 µM; 2,300 tested, 41% active;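 active = Primary-screen hit whose thallium flux fell at least 3 control SD below untreated wells in both duplicates, with normal baseline fluorescence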;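 note: 0% = blank wells without stimulus and 100% = stimulated no-compound controls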
Target sequence (P35561 whole entry, looked up): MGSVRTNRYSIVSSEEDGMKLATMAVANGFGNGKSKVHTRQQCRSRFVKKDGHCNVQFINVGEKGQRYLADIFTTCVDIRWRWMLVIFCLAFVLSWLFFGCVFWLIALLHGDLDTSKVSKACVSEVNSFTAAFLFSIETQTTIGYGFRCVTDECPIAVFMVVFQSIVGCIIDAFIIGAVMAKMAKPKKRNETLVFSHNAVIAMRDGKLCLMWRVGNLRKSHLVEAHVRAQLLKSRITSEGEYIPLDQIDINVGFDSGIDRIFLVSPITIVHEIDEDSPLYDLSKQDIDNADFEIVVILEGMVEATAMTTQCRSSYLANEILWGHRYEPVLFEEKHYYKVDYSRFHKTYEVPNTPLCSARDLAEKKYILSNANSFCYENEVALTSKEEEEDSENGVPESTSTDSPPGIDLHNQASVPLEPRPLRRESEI
HEK293 ctr = alters thallium flux in parental HEK293 cells, Kir2.1 counter-screen; FluxOR thallium flux fluorescence; 0% = unstimulated blank wells; FluxOR signal as % of negative control (100 = no effect), % at 10 µM; 2,300 tested, 19% active; AID 2105; shares compounds with KCNQ2 pot;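 active = dye signal at least 3 control SD above or below untreated wells in both duplicates, raw fluorescence within 3, either direction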;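 note: percent is based on the flux ratio of peak minus minimum fluorescence over baseline F0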
CHO-K1 Tl ctr = nonspecific thallium flux increase in parental CHO-K1, confirmation, counter-screen for KCNQ2 potentiator project, cell-based, FluxOR thallium flux, duplicate | AID 2282, 2010 | shares compounds with KCNQ2 pot | parental CHO-K1 cells, FluxOR thallium flux fluorescence; zero = vehicle mean+3SD, 100% = vehicle-minus-blank window | 1,200 tested, 43% active | activity increase over 3SD of controls, % at 10 µM;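 active = signal rise of at least 3 SD above the untreated control mean, in both duplicate wells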;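 note: counter screen of KCNQ2 potentiator hits so any rise reflects channel-independent effects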
KCNQ1 sel pot = human KCNQ1 channel potentiation off-target, confirmation, selectivity assay for KCNQ2 potentiator project, cell-based, CHO, FluxOR thallium flux; activation over 3SD threshold, % at 10 µM; shares compounds with KCNQ2 pot; CHO KCNQ1 stable, FluxOR thallium flux fluorescence; beyond 3SD, as % of vehicle-control signal; AID 2283, 2010; 1,200 tested, 28% active;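 active = fluorescence ratio rise of at least 3 SD of vehicle wells above their mean, in both replicate wells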;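 note: 0% = vehicle mean plus 3 SD and 100% = vehicle minus unstimulated blank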
KCNQ2 pot conf = rat KCNQ2 channel potentiators, confirmation, cell-based, CHO, FluxOR thallium flux, duplicate. 1,200 tested, 68% active. shares compounds with KCNQ2 pot. potentiation, less the hit threshold, % at 10 µM. CHO-KCNQ2 cells, FluxOR thallium flux fluorescence;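 active = fluorescence ratio rising 3 SD or more over the vehicle control mean in both replicates, plus primary screen hit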;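 note: peak minus minimum thallium fluorescence divided by baseline after K/Tl stimulus; 0% = vehicle mean plus 3 SD and 100% = vehicle minus unstimulated blank difference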
Kir2-1 sel = mouse Kir2.1 channel activation off-target, confirmation, selectivity assay for KCNQ2 potentiator project, cell-based, HEK293, FluxOR thallium flux. shares compounds with KCNQ2 pot. HEK293 Kir2.1, FluxOR thallium flux fluorescence. activity over 3SD threshold, % at 10 µM. 1,200 tested, 2% active;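 active = fluorescence ratio rise of at least 3 SD above the vehicle-control mean, seen in both replicates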;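 note: 0% = vehicle mean plus 3 SD and 100% = vehicle minus no-stimulus blank window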
KCNQ2 W236L MoA = potentiators of retigabine-insensitive KCNQ2 W236L, mechanism study for KCNQ2 potentiator project, cell-based, rat KCNQ2 W236L, CHO, automated patch clamp. shares compounds with KCNQ2 pot. automated patch clamp current. current increase over 3SD of negative controls (%), active compounds read high, % at 25 µM. 940 tested, 10% active. AID 2558, 2010;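 active = current increase at least 3 SD of the untreated controls above them in both duplicate recordings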
* = called active by the depositor; i = inactive; . = not tested or not shown.

SMILES	KCNQ2 pot	KCNQ2 inh	Kir21 conf inh	HEK293 ctr	others
Cc1c(OC(=O)N(C)C)ccc2c1O/C(=C\c1ccco1)C2=O	.	i	.	.
CCNc1nc(NC(C)(C)C)nc(SC)n1	.	i	.	.
CCc1c(C)nc(N)nc1N1N=C1SC(C(C)=O)C(C)=O	2.2	i	.	.
COc1ccccc1-n1c(Cc2ccccc2)nc2ccccc2c1=O	.	i	.	.
CCc1nc2ccc(Br)cc2c(=O)n1-c1ccccc1C(F)(F)F	.	i	.	.
COc1cccc(C(=O)C2CCCN(Cc3ccc(F)cc3)C2)c1 (configuration not stated)	1.5	i	.	.
Cc1cc(-c2ccccc2)cc(-c2ccccc2)[n+]1CCc1ccccc1	-5.7	-5.7*	45%*	i
Cc1cccc(CN2CCN(Cc3ccc(Cl)cc3)CC2)c1	.	i	24%*	i
Cc1ccc(-c2cc(-c3ccc(C)cc3)[n+](-c3ccc(C(=O)[O-])cc3)c(-c3ccc(C)cc3)c2)cc1	.	i	i	i
CC[C@H]1CN2CC[C@@]3(C(=O)Nc4ccccc43)[C@@H]2C[C@@H]1/C(=C\OC)C(=O)OC	0.32	i	.	.
Fc1ccc(C[n+]2c(-c3ccccc3)cc(-c3ccccc3)cc2-c2ccccc2)cc1	-6.3	-6.3*	24%*	i
CCc1ccc(CNCCc2c[nH]c3ccccc23)cc1	.	i	18%*	i
CNc1cc(Cl)c2nonc2c1[N+](=O)[O-]	-9.5	-9.5*	i	54%*
COC(=O)C1=C(c2ccccc2)C[C@@H]2CC[C@H]1N2C(=O)NC1CCCCC1	.	i	.	.
CN(CCc1ccccc1)Cc1ccccc1[N+](=O)[O-]	.	i	.	.
CCCCn1c(=O)c(C(=O)NCCc2ccccc2)c(O)c2ccccc21	.	i	.	.
Cc1nc2ccccc2c(=O)n1-c1cc([N+](=O)[O-])cc([N+](=O)[O-])c1	0.08	i	.	.

Source: PubChem (Johns Hopkins Ion Channel Center)
